Inconclusive results are not listed. Active and inactive are the calls of the source. Unless noted, calls come from the whole dose curve; as a rule, active = well fitted curve in the direction sought with a large enough effect; inconclusive = small, poorly fitted or top-dose-only effect, or another doubt; inactive = no such curve, though single readings can be large; an effect the other way counts as inactive or inconclusive.
Columns and labels:
[1] = Stat Signaling Pathway (AID 446; active = well fitted curve in either direction with a large enough effect, not every such curve was filed as active;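 note: ME-180 cervical cancer cells given 40 pM IL-6 alongside compound; SIE-controlled beta-lactamase reporter measured as 460/530 nm FRET emission ratio; % is set by controls: 0 for no effect and ±100 for the full control effect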); settings: ME-180 SIE beta-lactamase reporter, IL-6 stimulated, 5 h; at 7.69 µM (top of the series) unless noted
Method in brief: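 Reporter line: ME-180 cervical carcinoma, SIE-beta-lactamase. Treatment: compound with 40 pM IL-6, 5 hrs, 37 C, in low-serum OPTI-MEM with 10 mM HEPES pH 7.3. Detection: 460/530 nm fluorescence.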

[2] = target: Glucocorticoid receptor (Homo sapiens) (UniProt P04150); assay: GR-EFC Redistribution (AID 451; calls by dose curve; note: potency is the fitted concentration of half-maximal effect); settings: CHO-K1 GR-EFC translocation, beta-gal luminescence, 2 h
Glucocorticoid receptor (Homo sapiens), sequence (P04150 whole entry, looked up, the tested form may be a part): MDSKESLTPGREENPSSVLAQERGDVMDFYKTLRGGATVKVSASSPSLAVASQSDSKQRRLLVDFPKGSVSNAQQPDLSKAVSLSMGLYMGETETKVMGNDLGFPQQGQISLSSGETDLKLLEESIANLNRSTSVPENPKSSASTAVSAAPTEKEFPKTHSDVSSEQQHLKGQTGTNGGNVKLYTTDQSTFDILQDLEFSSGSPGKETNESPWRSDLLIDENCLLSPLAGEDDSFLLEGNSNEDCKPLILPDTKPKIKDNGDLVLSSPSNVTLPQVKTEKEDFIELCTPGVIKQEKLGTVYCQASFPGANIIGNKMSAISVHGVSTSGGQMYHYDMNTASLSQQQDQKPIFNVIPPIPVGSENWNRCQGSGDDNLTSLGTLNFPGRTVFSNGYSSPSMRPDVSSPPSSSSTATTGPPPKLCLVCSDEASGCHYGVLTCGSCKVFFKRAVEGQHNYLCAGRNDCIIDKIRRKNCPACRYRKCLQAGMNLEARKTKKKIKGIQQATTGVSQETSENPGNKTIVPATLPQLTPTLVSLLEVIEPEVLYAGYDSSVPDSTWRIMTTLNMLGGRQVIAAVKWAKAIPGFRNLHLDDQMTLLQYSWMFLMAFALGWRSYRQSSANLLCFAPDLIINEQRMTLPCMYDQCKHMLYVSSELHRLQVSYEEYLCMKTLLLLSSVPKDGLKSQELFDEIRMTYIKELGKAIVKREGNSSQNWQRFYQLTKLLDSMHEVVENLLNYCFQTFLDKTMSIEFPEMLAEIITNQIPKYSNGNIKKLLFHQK
Method in brief: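 CHO-K1 cells stably expressing nuclear-localized β-gal enzyme acceptor and GR fused C-terminally to the enzyme donor fragment; ligand-driven nuclear translocation restores β-gal by complementation. Compounds titrated up to 46 uM final, 2 h at 37 °C; luminescence read.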

[3] = target: Mitogen-activated protein kinase 10 (Mus musculus) (UniProt Q61831); assay: JNK3 AlphaScreen Assay (AID 530; active = well fitted curve in either direction with a large enough effect, not every such curve was filed as active;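 note: kinase came from lysate of stimulated human HepG2 cells; signal reports phosphorylation of biotinylated GST-cJun 1-79 at Ser73 with 10 µM ATP; % is set by controls: 0 for no effect and ±100 for the full control effect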)
Method in brief: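 Inhibitors reduce antibody binding to phosphorylated biotin-cJun, lowering AlphaScreen luminescence. Lysates from HepG2 cells pre-activated by IL-1beta plus TNF-alpha supplied JNK3; compounds were titrated.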

[4] = qHTS Assay for Lipid Storage Modulators (AID 1519; calls by dose curve); settings: Drosophila S3 cells, BODIPY lipid droplet/cell ratio, laser cytometry, cells loaded with oleic acid; for activity change, negative = inhibition: at 57.5 µM (top of the series)
Method in brief: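 Cells seeded at 5,000 per well were treated with compounds over a concentration series and loaded with oleic acid (400 uM, as added). Lipid droplet fluorescence (488 nm excitation, 500-530 nm channel) was read by laser-scanning cytometry and normalized to 20 uM Triacsin C.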

[5] = Primary qHTS for small molecule stabilizers of the endoplasmic reticulum resident proteome: Secreted ER Calcium Modulated Protein (SERCaMP) assay (AID 1508630); note: % is set by controls: 0 for no effect and ±100 for the full control effect
Method in brief: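 GLuc-SERCaMP-expressing SH-SY5Y cells, pretreated 16 h with compound, are challenged with thapsigargin to empty ER calcium stores; after 4 h, coelenterazine is added directly to the medium and luminescence is imaged.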

[6] = AP1 Signaling Pathway (AID 357; active = well fitted curve in either direction with a large enough effect, not every such curve was filed as active;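 note: ME-180 reporter cells stimulated with EGF at its EC50 level; % is set by controls: 0 for no effect and ±100 for the full control effect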); settings: ME-180 (cervical carcinoma) AP-1-bla reporter, EGF-induced, beta-lactamase ratio, 5 h; at 7.69 µM (top of the series) unless noted
Method in brief: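 A ratiometric CCF4 readout (405 nm excitation; 460 and 530 nm emission) quantified AP-1-driven beta-lactamase in ME-180 cells after 5 h with compound and EC50 EGF; AC50 values were derived for activators and inhibitors.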

[7] = NFAT Signaling Pathway (AID 444; active = well fitted curve in either direction with a large enough effect, not every such curve was filed as active); settings: Jurkat NFAT-bla M1, carbachol, beta-lactamase ratio, 5 h; at 7.69 µM (top of the series) unless noted
Method in brief: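 Jurkat cells carrying an NFAT-driven β-lactamase reporter and co-transfected muscarinic M1 receptor were treated with compound plus carbachol (1 uM final, an EC50 level) for 5 h at 37 °C. CCF4 loading followed for 1 h at RT; 460/530 nm ratio gave %activity.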

[8] = target: 3',5'-cyclic-AMP phosphodiesterase 4B (Homo sapiens) (UniProt Q07343); assay: qHTS Assay for Inhibitors of PDE-IV (AID 607; active = well fitted activation curve with a large enough effect in the main read-out, with a control signal flat, not every such curve was filed as active; note: % of control where 0% means no effect)
3',5'-cyclic-AMP phosphodiesterase 4B (Homo sapiens), sequence (Q07343 whole entry, looked up): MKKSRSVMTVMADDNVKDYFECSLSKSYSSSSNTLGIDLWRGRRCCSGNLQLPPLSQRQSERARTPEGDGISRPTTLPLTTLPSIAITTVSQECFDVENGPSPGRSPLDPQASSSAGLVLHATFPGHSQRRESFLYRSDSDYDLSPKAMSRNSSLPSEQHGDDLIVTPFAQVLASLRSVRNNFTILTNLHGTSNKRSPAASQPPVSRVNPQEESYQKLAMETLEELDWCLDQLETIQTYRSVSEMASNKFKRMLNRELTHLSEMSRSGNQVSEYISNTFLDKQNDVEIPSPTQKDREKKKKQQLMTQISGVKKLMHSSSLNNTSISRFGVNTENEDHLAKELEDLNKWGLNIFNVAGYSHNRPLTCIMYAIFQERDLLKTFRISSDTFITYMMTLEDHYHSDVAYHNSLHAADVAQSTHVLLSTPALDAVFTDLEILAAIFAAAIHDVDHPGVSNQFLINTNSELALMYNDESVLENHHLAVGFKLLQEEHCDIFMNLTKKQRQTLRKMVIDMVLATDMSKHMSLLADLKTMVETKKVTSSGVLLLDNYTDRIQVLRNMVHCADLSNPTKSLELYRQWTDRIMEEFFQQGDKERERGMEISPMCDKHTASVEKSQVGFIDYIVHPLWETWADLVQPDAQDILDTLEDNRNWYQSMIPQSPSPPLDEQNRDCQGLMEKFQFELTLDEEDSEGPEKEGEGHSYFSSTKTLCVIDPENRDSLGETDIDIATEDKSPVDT
Method in brief: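 Cell-based read-out of cAMP via a modified cyclic nucleotide-gated channel and membrane potential dye (535/590 nm) in HEK293 cells expressing PDE4 endogenously. Compounds tested up to 22.9 uM final; 100 uM RO 20-1724 reference.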

[9] = target: Lysosomal acid glucosylceramidase (Homo sapiens) (UniProt P04062); assay: Glucocerebrosidase-p2 (AID 348; in the data active = potency below about 10 µM; note: potency is the fitted concentration of half-maximal effect); settings: purified GBA, blue fluorogenic substrate, 40 min
Method in brief: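 Compounds titrated from 0.6 nM upwards against 0.2 nM enzyme in pH 5.9 citric acid/KH2PO4, taurocholate, tween-20; blue fluorogenic substrate 80 uM, 40 min room temperature, stopped and read Ex 365/Em 440 for AC50.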

[10] = target: Cytochrome P450 1A2 (Homo sapiens) (UniProt P05177); assay: p450-cyp1a2 (AID 410; calls by dose curve; note: potency is the fitted concentration of half-maximal effect;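 for activity change, negative = inhibition: -100% = full effect of reference inhibitor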)
Cytochrome P450 1A2 (Homo sapiens), sequence (P05177 whole entry, looked up): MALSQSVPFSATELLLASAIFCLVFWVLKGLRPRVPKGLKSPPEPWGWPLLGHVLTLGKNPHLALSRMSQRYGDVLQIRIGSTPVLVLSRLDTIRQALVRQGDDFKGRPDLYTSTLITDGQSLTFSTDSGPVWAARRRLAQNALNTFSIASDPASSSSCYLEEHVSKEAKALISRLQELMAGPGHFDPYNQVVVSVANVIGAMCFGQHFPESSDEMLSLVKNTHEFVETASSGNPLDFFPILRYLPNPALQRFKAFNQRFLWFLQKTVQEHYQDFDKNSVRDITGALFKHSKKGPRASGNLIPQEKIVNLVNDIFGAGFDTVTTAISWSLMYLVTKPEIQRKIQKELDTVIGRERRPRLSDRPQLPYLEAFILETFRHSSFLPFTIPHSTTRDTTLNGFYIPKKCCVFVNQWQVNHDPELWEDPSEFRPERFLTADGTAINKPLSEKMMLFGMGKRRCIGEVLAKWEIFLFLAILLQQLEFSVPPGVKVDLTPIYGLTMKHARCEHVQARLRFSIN
Method in brief: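 20nM CYP1A2 with 100uM Luciferin-ME (at Km) in 100mM KPO4; compound preincubated 10 min, NADPH regeneration added, 60 min at room temperature. Luciferin quantified by luminescence after detection reagent; normalized to 57 uM furafylline.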

[11] = target: Glucocorticoid receptor (Homo sapiens) (UniProt P04150); assay: GR-GFP Redistribution (AID 450;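 active = compounds whose dose series gives a full or clear partial fitted curve of increased nuclear translocation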; note: potency is the fitted concentration of half-maximal effect); settings: U2OS GR-GFP nuclear translocation, laser cytometry, 2 h
[12] = target: Cytochrome P450 3A4 (Homo sapiens) (UniProt P08684); assay: qHTS Assay for Activators of Cytochrome P450 3A4 (AID 885); note: nearly all actives have a fitted effect of over 65% in size; note: potency is the fitted concentration of half-maximal effect
Method in brief: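 Signal was normalized against complete inhibition by 57 uM ketoconazole. The reaction used 20nM CYP3A4 with 25uM Luciferin-PPXE, 10-min compound preincubation and a 60-min NADPH-supported step at RT.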

[13] = target: Dual specificity protein kinase CLK4 (Homo sapiens) (UniProt Q9HAZ1); assay: qHTS Assay for Inhibitors of CDC-like Kinase 4 (ADP-FP Assay) (AID 1795); note: % is set by controls: 0 for no effect and ±100 for the full control effect; nearly all actives have a fitted effect of over 60% in size
Method in brief: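 Recombinant human Clk4 (6.25 nM) phosphorylated RS repeat peptide (100 uM) with 1 uM ATP in Tris pH 7.5/MgCl2/EGTA/DTT/Triton buffer for one hour. ADP was quantified by Transcreener competitive fluorescence polarization against an ADP calibration curve.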

[14] = target: Ubiquitin carboxyl-terminal hydrolase 1 (Homo sapiens) (UniProt O94782); assay: Inhibitors of USP1/UAF1: Pilot qHTS (AID 504865); note: nearly all actives have a fitted effect of over 35% in size; note: potency is the fitted concentration of half-maximal effect
Ubiquitin carboxyl-terminal hydrolase 1 (Homo sapiens), sequence (O94782 whole entry, looked up): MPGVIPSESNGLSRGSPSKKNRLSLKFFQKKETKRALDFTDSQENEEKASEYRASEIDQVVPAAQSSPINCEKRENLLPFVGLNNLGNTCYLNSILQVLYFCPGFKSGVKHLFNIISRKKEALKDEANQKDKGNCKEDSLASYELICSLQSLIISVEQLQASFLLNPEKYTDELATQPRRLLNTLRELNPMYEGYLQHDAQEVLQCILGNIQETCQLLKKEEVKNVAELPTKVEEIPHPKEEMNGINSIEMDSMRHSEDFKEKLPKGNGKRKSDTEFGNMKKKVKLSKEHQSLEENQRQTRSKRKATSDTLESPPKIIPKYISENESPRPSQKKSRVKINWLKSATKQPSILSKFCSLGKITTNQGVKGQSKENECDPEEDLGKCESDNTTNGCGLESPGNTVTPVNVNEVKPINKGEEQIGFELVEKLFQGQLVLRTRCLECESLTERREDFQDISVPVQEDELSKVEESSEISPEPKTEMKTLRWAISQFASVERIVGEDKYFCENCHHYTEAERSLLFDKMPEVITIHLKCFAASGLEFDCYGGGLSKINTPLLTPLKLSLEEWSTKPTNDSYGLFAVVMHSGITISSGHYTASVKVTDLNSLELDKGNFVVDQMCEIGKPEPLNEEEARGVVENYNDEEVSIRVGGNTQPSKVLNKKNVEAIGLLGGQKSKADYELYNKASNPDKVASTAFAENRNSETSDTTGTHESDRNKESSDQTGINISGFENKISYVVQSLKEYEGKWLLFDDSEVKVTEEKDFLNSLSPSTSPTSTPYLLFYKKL
Method in brief: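 USP1/UAF1 complex (1nM) preincubated with compound 15 min at room temperature, then Ub-Rho substrate (150nM final) added. Fluorescence read kinetically at 480/540 nm, 6 reads every 60 seconds. Buffer: 50mM HEPES pH 7.8, 0.5mM EDTA, 0.1 mg/ml BSA, 1mM TCEP, 0.01% Tween-20.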

[15] = target: Rap guanine nucleotide exchange factor 3 (Homo sapiens) (UniProt O95398); assay: Confirmatory qHTS for antagonist of cAMP-regulated guanine nucleotide exchange factor 3 (EPAC1) (AID 1645880);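 note: plate controls were DMSO only for no effect and full effect of the ATA control for full effect; nearly all actives have a fitted effect of over 55% in size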
Rap guanine nucleotide exchange factor 3 (Homo sapiens), sequence (O95398 whole entry, looked up): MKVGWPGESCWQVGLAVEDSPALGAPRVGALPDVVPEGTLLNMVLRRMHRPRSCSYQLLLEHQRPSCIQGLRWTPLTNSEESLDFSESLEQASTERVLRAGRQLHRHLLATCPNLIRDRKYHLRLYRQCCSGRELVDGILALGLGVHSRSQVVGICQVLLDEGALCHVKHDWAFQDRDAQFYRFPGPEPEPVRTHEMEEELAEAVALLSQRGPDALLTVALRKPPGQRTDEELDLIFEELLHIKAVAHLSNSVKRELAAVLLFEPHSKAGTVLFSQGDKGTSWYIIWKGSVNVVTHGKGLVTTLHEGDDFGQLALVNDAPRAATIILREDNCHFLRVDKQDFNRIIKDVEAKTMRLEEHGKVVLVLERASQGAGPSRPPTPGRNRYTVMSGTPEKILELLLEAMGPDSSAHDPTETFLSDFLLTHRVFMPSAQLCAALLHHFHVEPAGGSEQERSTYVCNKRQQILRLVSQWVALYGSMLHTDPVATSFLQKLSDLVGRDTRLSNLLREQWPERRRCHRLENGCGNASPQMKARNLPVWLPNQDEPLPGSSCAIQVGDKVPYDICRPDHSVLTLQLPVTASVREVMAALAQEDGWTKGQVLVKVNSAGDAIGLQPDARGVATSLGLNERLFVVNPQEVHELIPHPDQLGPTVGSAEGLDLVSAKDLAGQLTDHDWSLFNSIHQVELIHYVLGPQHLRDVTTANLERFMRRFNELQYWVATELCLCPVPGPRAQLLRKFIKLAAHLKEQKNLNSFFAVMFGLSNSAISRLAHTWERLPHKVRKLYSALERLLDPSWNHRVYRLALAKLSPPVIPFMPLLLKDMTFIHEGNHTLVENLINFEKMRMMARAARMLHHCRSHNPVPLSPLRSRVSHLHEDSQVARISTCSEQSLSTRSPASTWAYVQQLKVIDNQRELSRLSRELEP
Method in brief: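 Nucleotide exchange uses 100 nM EPAC1, 250 nM RAP1B-BODIPY-GDP and 50 uM GDP, with compounds in a concentration-titration series. After 5 min at room temperature, fluorescence (480 nm ex/540 nm em) is read every 5 min for 30 min. Data are normalized to control ATA and DMSO.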

[16] = target: Rap guanine nucleotide exchange factor 3 (Homo sapiens) (UniProt O95398); assay: Confirmatory qHTS for agonist of cAMP-regulated guanine nucleotide exchange factor 3 (EPAC1) (AID 1645881);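 note: EPAC1 catalysed release of BODIPY-GDP from Rap1B seen as fluorescence loss; 100% = effect of cAMP agonist control; nearly all actives have a fitted effect of over 75% in size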
[17] = target: Rap guanine nucleotide exchange factor 4 (Homo sapiens) (UniProt Q8WZA2); assay: Confirmatory qHTS for agonist of cAMP-regulated guanine nucleotide exchange factor 4 (EPAC2) (AID 1645884);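 note: nucleotide exchange releases bodipy-GDP from Rap1 and this lowers its fluorescence; % is set by controls: 0 for no effect and ±100 for the full control effect; nearly all actives have a fitted effect of over 65% in size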
Rap guanine nucleotide exchange factor 4 (Homo sapiens), sequence (Q8WZA2 whole entry, looked up): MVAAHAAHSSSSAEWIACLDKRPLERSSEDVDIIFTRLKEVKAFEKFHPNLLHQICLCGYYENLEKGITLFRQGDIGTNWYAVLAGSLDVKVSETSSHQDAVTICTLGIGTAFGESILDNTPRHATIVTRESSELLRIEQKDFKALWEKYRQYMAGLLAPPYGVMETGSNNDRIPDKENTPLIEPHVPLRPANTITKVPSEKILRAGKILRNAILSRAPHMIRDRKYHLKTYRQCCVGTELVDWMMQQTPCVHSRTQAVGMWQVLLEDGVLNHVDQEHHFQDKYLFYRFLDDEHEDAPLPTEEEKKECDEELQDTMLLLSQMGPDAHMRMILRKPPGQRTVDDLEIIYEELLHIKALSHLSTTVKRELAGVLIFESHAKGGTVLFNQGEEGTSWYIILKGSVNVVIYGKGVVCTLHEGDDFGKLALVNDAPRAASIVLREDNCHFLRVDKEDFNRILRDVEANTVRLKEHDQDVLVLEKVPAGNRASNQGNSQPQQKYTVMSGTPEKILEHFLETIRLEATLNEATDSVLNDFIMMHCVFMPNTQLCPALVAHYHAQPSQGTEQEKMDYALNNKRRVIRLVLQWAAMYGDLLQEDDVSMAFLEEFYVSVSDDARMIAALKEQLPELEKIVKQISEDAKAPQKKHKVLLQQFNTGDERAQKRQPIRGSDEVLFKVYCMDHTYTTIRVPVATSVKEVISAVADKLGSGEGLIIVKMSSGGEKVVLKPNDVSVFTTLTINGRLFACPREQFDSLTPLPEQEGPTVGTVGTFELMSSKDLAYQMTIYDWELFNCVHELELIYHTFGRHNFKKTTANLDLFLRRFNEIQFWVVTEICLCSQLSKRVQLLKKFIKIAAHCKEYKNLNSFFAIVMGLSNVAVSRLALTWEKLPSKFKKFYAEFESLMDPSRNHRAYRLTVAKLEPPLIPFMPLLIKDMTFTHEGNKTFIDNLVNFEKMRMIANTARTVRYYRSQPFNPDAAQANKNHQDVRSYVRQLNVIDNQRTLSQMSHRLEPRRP

[18] = target: Rap guanine nucleotide exchange factor 4 (Homo sapiens) (UniProt Q8WZA2); assay: Confirmatory qHTS for antagonist of cAMP-regulated guanine nucleotide exchange factor 4 (EPAC2) (AID 1645885); note: nearly all actives have a fitted effect of over 25% in size; note: potency is the fitted concentration of half-maximal effect
[19] = measured here: cell count channel max response
[20] = measured here: lipid channel max response

| Compound | activity, negative = inhibition [1] | Potency [2] | Potency [3] | activity change, negative = inhibition [4] | max response [4, 19] [%] | max response [4, 20] [%] | outcome [5] | activity change, negative = inhibition [6] | activity change, negative = inhibition [7] | Potency [8] | Potency [9] | Potency [10] | Potency [11] | Potency [12] | Potency [13] | Potency [14] | Potency [15] | Potency [16] | Potency [17] | Potency [18] |
| --- | --- | --- | --- | --- | --- | --- | --- | --- | --- | --- | --- | --- | --- | --- | --- | --- | --- | --- | --- | --- |
| COc1ccc(C(=O)N2CCC3(CCCN(C(c4ccccc4)c4ccccc4)C3)CC2)cc1 | 18.3% (inactive) | > 46 µM (inactive) | inactive | -5.74% (inactive) | 2.37 | -2.89 | inactive | – | – | – | – | – | – | – | – | – | – | – | – | – |
| O=C(c1ccncc1)N1CCC[C@@]2(CCN(Cc3ccncc3)C2)C1 | -6.44% (inactive) | > 46 µM (inactive) | inactive | 4.83% (inactive) | 4.05 | 12.8 | inactive | 14.5% (inactive) | 3.82% (inactive) | inactive | – | – | – | – | – | – | – | – | – | – |
| Cc1ccccc1-c1nc(N(C)Cc2ccco2)c2ccccc2n1 | -5.08% (inactive) | > 46 µM (inactive) | inactive | – | – | – | inactive | 13.9% (inactive) | -24% (inactive) | – | > 11.4 µM (inactive) | 1.58 µM (active) | > 46 µM (inactive) | inactive | inactive | 28.2 µM (active) | inactive | inactive | inactive | 35 µM (active) |
| O=C(c1cnccn1)N1CCC2(CC1)CN(c1ccccn1)C2 | 22.6% (inactive) | > 46 µM (inactive) | inactive | 2.3% (inactive) | -1.81 | -0.0464 | inactive | – | -1.72% (inactive) | inactive | – | inactive | – | 3.98 µM (active) | – | – | – | – | – | – |
| N#CCCn1c(=O)c(-c2cccs2)nc2cnc(N3CCOCC3)nc21 | 17.9% (inactive) | > 46 µM (inactive) | inactive | – | – | – | inactive | 3.31% (inactive) | -28.6% (inactive) | inactive | > 11.4 µM (inactive) | – | > 9.22 µM (inactive) | – | inactive | – | inactive | inactive | inactive | inactive |
| Clc1cccc2c1CN(C1=NCCN1)C2 | – | > 46 µM (inactive) | inactive | 3.4% (inactive) | 12.9 | 20.6 | inactive | – | – | inactive | – | 0.398 µM (active) | > 46 µM (inactive) | – | – | inactive | – | – | – | – |
| Cc1noc(C)c1C(=O)N1CCC2(CC1)CN(c1ccccn1)C2 | 3.57% (inactive) | > 46 µM (inactive) | inactive | 4.72% (inactive) | 6.89 | 15.4 | inactive | 23.5% (inactive) | – | inactive | – | – | – | – | – | – | – | – | – | – |
| CCCCCCCCCCCCCC(=O)O[C@H](CC(=O)O)C[N+](C)(C)C | – | > 46 µM (inactive) | inactive | 3.49% (inactive) | -5.36 | -2.97 | inactive | – | – | inactive | – | inactive | > 46 µM (inactive) | – | – | 79.4 µM (active) | – | – | – | – |

Reference: PubChem BioAssay (NCATS)
